In general, AC50 refers to the concentration giving half of the maximal activity seen. One may read the IC50 as the midpoint of a concentration-inhibition curve. As a reminder, the viability is a read-out of living cells in per cent, often relative to untreated cells.

Results filed as inconclusive are left out. Active and inactive are the calls of the source.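 The calls were made as follows, unless noted: active = normalized viability below 100% at a tested concentration; inactive = the rest.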

The record followed here is PubChem BioAssay.

Test [1] is described as follows: growth inhibition of DIPG glioma cells, dose response, cell-based, SU-DIPG-XVII, MIPE5.0, CellTiter-Glo, qHTS (AID 1347060; cut-off not given, nearly all actives have AC50 up to about 26 µM;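 as to AC50: cells exposed to compound for 48 hours before viability readout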). Particulars: SU-DIPG-XVII viability, CellTiter-Glo ATP luminescence. For orientation: ATP-based viability assays read luminescence as a measure of living cells.
Test [2] in a line: growth inhibition of DIPG glioma cells, dose response, cell-based, JHH-DIPG-1, MIPE4.0, CellTiter-Glo, qHTS (AID 1347062; cut-off not given, nearly all actives have AC50 up to about 27 µM;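 as to AC50: cells exposed to compound for two days before readout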). Particulars: JHH-DIPG-1 viability, CellTiter-Glo ATP luminescence.
Test [3] can be described thus: growth inhibition of DIPG glioma cells, dose response, cell-based, SU-DIPG-IV, MIPE4.0, CellTiter-Glo, qHTS (AID 1347063; cut-off not given, nearly all actives have AC50 up to about 30 µM;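 also: compound exposure lasted 48 hours before the viability readout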). The note with it: SU-DIPG-IV viability, CellTiter-Glo ATP luminescence.
Test [4] is described as follows: viability loss in pontine glioma line – cell-based, SU-DIPG-XXV, MIPE5.0, CellTiter-Glo, qHTS, dose response (AID 1347065; cut-off not given, nearly all actives have AC50 up to about 26 µM;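 also: cells exposed to compound for 48 hours before ATP readout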). Particulars: CellTiter-Glo ATP luminescence.
The nature of test [5]: SU-DIPG-VI glioma cell viability, MIPE4.0 library, CellTiter-Glo luminescence, qHTS (AID 1347066; cut-off not given, nearly all actives have AC50 up to about 30 µM;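 also: cells exposed to compound for 48 hours before readout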). Particulars: CellTiter-Glo ATP luminescence.
Test [6] is described as follows: JHH-DIPG-1 glioma cell viability, MIPE5.0 library, CellTiter-Glo luminescence, qHTS (AID 1347067; cut-off not given, nearly all actives have AC50 up to about 26 µM;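 also: cells exposed to compound for 48 hours before readout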). Particulars: JHH-DIPG-1 glioma viability, CellTiter-Glo ATP luminescence.
The nature of test [7]: SU-DIPG-XXV glioma cell viability, MIPE5.0 library, qHTS (AID 1347068; cut-off not given, nearly all actives have IC50 up to about 30 µM;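 as to IC50: cells exposed to compound for 48 hours before viability readout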).
A short description of test [8]: sensitizers of A549 cells to miR-34 induction, primary screen, imaging, A549 dox-inducible miR-34, nuclei and caspase counts (AID 1347080;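 active = compounds whose cell count with miR-34 switched on is under 0.7 times the count with it off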). The note with it: A549 miR-34 inducible, Hoechst nuclei count, 48 h.
A short description of test [9]: survival rescue of mitochondrial mutant cells in low glucose, primary screen, MELAS cybrids, Rieske KO mouse fibroblasts, CellTiter-Glo (AID 1508586;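 active = mean z-score across replicates of 1.96 or higher in either the MELAS or the Rieske mutant cell line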;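 also: z relative to plate mean and SD of compound and empty wells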).
Test [10] in a line: growth inhibition of DIPG glioma cells, dose response, cell-based, SU-DIPG-XIII, MIPE5.0, CellTiter-Glo, qHTS (AID 1347064; cut-off not given, nearly all actives have AC50 up to about 23 µM). Particulars: SU-DIPG-XIII viability, CellTiter-Glo ATP luminescence.
Test [11] in a line: modifiers of HSF1 nuclear foci, imaging, Selleck Cancer Library (AID 1347162; in the data active = plate-normalised HSF1 focus index below about 0.46). Particulars: human cells, at 10 µM; SSMD: measured here: HSF1 foci SSMD mean; cell count: measured here: cell number; plate-normalised HSF1 focus index: stronger effect = lower value.
The nature of test [12]: ovarian cancer cell viability with rucaparib, profiling panel, oncology-focused library, rucaparib conditional (AID 1508598). Particulars: patient-derived ovarian cancer cells, CellTiter-Glo viability, 144 h, stronger effect = lower value.
The mark [13] stands for this setting: stronger effect = lower value, cell number ratio, induced over uninduced.
[14] abbreviates: measured here: relative caspase fold change +Dox/-Dox.
The mark [15] stands for this setting: measured here: total cells with miR-34 induction, stronger effect = lower value.
Where [16] appears, read: measured here: total cells without miR-34 induction.
[17] abbreviates: MELAS cybrid survival, CellTiter-Glo 48 h, stronger effect = higher value.
The mark [18] stands for this setting: Rieske KO mouse fibroblast survival, CellTiter-Glo 72 h.

For the molecule `O=C1NCCc2[nH]c(-c3ccncc3)cc21`, the AC50 was 3720 nM (active) in test [1]; 3320 nM (active) in [2]; 2640 nM (active) in test [3]; 2090 nM (active) in [4]; 3320 nM (active) in test [6]. The outcome in test [5] was inactive. For the same molecule, the IC50 in test [7] is 5250 nM (active). Besides, the fold change in [8] (setting [13]) was 1.04 (inactive); in test [8] (setting [14]), 0.743. The cell count was determined as 2250 in [8] (setting [15]) and 2160 in test [8] (setting [16]). In addition, the z-score in [9] (setting [17]) was 0.826 (inactive); in test [9] (setting [18]), -3.11.

For `CCCNS(=O)(=O)Nc1ncnc(OCCOc2ncc(Br)cn2)c1-c1ccc(Br)cc1`, the molecule was classed as inactive in [1], in test [2], in [10], in [5], in test [6] and in [7]. For the same molecule, the fold change in test [8] (setting [13]) is 0.925 (inactive); in test [8] (setting [14]), 0.512. In addition, the values for the cell count in test [8] (setting [15]) and in [8] (setting [16]) were 8090 and 8750, respectively. The z-score was -0.373 (inactive) in test [9] (setting [17]) and -0.0447 in [9] (setting [18]).

For `CCN(CCO)CCCOc1ccc2c(Nc3cc(CC(=O)Nc4cccc(F)c4)[nH]n3)ncnc2c1`, the AC50 is 235 nM (active) in test [1] and 148 nM (active) in [4]. Moreover, the outcome in test [2] and in test [5] was inactive. The figures for the fold change in test [8] (setting [13]) and in test [8] (setting [14]) were 0.945 (inactive) and 0.861, respectively. For the same molecule, the cell count in test [8] (setting [15]) is 2110; in test [8] (setting [16]) it was 2230; in test [11] it was 7480. In test [11], this molecule registered an SSMD of 1.14. Also, the plate-normalised HSF1 focus index in [11] is 1.04 (inactive). For the same molecule, the z-score in test [9] (setting [17]) is -0.237 (inactive); in test [9] (setting [18]) it was 0.586. The viability is 106% (inactive) in [12] (at 0.000305 µM, OCI-C5x cells, with rucaparib 10 µM, 100% = cells with rucaparib alone); 113% (inactive) in test [12] (at 0.000305 µM, OCI-C5x cells, without rucaparib); 110% (inactive) in [12] (at 0.000305 µM, OCI-P5x cells, with rucaparib 20 µM, 100% = cells with rucaparib alone); 110% (inactive) in [12] (at 0.000305 µM, OCI-P5x cells, without rucaparib); 103% (inactive) in [12] (at 0.00122 µM, OCI-C5x cells, with rucaparib 10 µM, 100% = cells with rucaparib alone); 118% (inactive) in test [12] (at 0.00122 µM, OCI-C5x cells, without rucaparib). For the same molecule, the viability was 115% (inactive) in [12] (at 0.00122 µM, OCI-P5x cells, with rucaparib 20 µM, 100% = cells with rucaparib alone); 108% (inactive) in [12] (at 0.00122 µM, OCI-P5x cells, without rucaparib); 114% (inactive) in [12] (at 0.00488 µM, OCI-C5x cells, with rucaparib 10 µM, 100% = cells with rucaparib alone); 112% (inactive) in [12] (at 0.00488 µM, OCI-C5x cells, without rucaparib); 115% (inactive) in test [12] (at 0.00488 µM, OCI-P5x cells, with rucaparib 20 µM, 100% = cells with rucaparib alone); 111% (inactive) in test [12] (at 0.00488 µM, OCI-P5x cells, without rucaparib). Further, the viability in [12] (at 0.0195 µM, OCI-C5x cells, with rucaparib 10 µM, 100% = cells with rucaparib alone) is 109% (inactive); in [12] (at 0.0195 µM, OCI-C5x cells, without rucaparib) it was 91.6% (active); in test [12] (at 0.0195 µM, OCI-P5x cells, with rucaparib 20 µM, 100% = cells with rucaparib alone), 104% (inactive); in [12] (at 0.0195 µM, OCI-P5x cells, without rucaparib), 106% (inactive); in test [12] (at 0.0781 µM, OCI-C5x cells, with rucaparib 10 µM, 100% = cells with rucaparib alone), 81% (active); in test [12] (at 0.0781 µM, OCI-C5x cells, without rucaparib), 77.3% (active). Moreover, the viability in [12] (at 0.0781 µM, OCI-P5x cells, with rucaparib 20 µM, 100% = cells with rucaparib alone) is 104% (inactive); in [12] (at 0.0781 µM, OCI-P5x cells, without rucaparib), 80.5% (active); in test [12] (at 0.313 µM, OCI-C5x cells, with rucaparib 10 µM, 100% = cells with rucaparib alone) it was 65.1% (active); in test [12] (at 0.313 µM, OCI-C5x cells, without rucaparib), 80.3% (active); in test [12] (at 0.313 µM, OCI-P5x cells, with rucaparib 20 µM, 100% = cells with rucaparib alone), 82.3% (active); in [12] (at 0.313 µM, OCI-P5x cells, without rucaparib), 65.3% (active). Also, the viability in test [12] (at 1.25 µM, OCI-C5x cells, with rucaparib 10 µM, 100% = cells with rucaparib alone) was 83.4% (active); in test [12] (at 1.25 µM, OCI-C5x cells, without rucaparib), 83% (active); in test [12] (at 1.25 µM, OCI-P5x cells, with rucaparib 20 µM, 100% = cells with rucaparib alone), 86.7% (active); in test [12] (at 1.25 µM, OCI-P5x cells, without rucaparib), 62% (active); in test [12] (at 5 µM, OCI-C5x cells, with rucaparib 10 µM, 100% = cells with rucaparib alone) it was 107% (inactive); in test [12] (at 5 µM, OCI-C5x cells, without rucaparib), 95.3% (active). The viability in [12] (at 5 µM, OCI-P5x cells, with rucaparib 20 µM, 100% = cells with rucaparib alone) is 83.1% (active); in [12] (at 5 µM, OCI-P5x cells, without rucaparib) it was 58.7% (active).
